Several values for one entry are separate records, joined by “and”; a condition that tells them apart may be missing. Equal values may be shown once. Results filed as inconclusive are left out. Where a structure was tested more than once in an assay, its records may differ in their call. Activity calls are given as the source filed them. Calls come from the whole dose curve; as a rule, active = well fitted curve in the direction sought with a large enough effect; inconclusive = small, poorly fitted or top-dose-only effect, or another doubt; inactive = no such curve, though single readings can be large; an effect the other way counts as inactive or inconclusive.
Experiments:
[1] = target: Guanine nucleotide-binding protein G(i) subunit alpha-1 (Homo sapiens) (UniProt P63096); experiment: qHTS Assay for Inhibitors of RGS12 GoLoco Motif Activity (Green Fluorophore) (AID 879);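 note: negative values mean loss of peptide binding seen as reduced polarization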
Chain of Guanine nucleotide-binding protein G(i) subunit alpha-1 (Homo sapiens) (P63096 whole entry, looked up): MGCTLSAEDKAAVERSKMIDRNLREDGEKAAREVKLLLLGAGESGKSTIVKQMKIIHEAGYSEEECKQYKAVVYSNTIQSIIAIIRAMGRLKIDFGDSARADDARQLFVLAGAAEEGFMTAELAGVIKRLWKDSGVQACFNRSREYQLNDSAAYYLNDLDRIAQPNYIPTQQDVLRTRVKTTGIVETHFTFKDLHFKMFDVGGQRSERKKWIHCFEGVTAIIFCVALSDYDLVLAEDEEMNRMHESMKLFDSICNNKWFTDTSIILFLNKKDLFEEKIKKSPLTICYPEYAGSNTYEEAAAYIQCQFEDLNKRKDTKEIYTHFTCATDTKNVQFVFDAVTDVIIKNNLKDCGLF
Method in brief: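 A drop in FITC polarization marked displacement of the FITC-tagged RGS12 GoLoco peptide (10 nM) from Gαi1 (50 nM). Compounds were incubated 10 min at room temperature in Tris pH 7.5 buffer containing 150 mM NaCl, 0.1 mM GDP and 0.05% NP40; unlabeled peptide titration served as control.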

[2] = target: Cytochrome P450 2C9 (Homo sapiens) (UniProt P11712); experiment: qHTS Assay for Inhibitors and Substrates of Cytochrome P450 2C9 (AID 883); note: nearly all actives have a fitted effect of over 60% in size; note: potency is the fitted concentration of half-maximal effect
Chain of Cytochrome P450 2C9 (Homo sapiens) (P11712 whole entry, looked up): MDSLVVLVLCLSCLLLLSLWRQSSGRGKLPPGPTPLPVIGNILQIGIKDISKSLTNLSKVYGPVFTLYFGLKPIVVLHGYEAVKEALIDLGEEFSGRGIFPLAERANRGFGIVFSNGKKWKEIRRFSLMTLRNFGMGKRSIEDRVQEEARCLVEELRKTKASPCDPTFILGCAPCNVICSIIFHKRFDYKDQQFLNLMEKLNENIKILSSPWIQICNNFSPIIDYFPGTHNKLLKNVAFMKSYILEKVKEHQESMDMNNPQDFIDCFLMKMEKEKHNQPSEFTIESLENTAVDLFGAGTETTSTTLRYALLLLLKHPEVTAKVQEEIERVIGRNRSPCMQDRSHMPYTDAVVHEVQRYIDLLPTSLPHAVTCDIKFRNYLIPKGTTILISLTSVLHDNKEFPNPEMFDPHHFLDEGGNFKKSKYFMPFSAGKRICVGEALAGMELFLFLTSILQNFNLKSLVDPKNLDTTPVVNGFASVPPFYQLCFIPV
Method in brief: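 Human CYP2C9 (10nM) with Luciferin-H at 100uM (its KM) in 25mM KPO4; compound preincubated 10 min at 37C, then NADPH regeneration for 60 min at 37C. Luciferin read by luminescence after detection reagent; normalized to 57uM sulphaphenazole as full inhibition.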

[3] = target: Cytochrome P450 2C19 (Homo sapiens) (UniProt P33261); experiment: qHTS Assay for Inhibitors and Substrates of Cytochrome P450 2C19 (AID 899); note: nearly all actives have a fitted effect of over 60% in size; note: potency is the fitted concentration of half-maximal effect
Chain of Cytochrome P450 2C19 (Homo sapiens) (P33261 whole entry, looked up): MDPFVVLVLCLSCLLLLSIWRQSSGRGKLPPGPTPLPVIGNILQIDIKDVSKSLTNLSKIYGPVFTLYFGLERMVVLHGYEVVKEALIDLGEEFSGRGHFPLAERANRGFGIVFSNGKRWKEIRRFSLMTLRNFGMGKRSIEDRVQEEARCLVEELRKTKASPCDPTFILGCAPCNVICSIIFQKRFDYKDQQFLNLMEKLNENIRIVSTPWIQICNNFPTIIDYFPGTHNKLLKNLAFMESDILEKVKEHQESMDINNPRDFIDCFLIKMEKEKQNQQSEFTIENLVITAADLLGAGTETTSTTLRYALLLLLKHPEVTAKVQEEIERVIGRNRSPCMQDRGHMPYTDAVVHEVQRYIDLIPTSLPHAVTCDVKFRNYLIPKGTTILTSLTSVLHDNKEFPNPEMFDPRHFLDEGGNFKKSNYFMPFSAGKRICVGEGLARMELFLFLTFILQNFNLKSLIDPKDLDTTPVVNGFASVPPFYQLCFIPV
Method in brief: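 5 nM human CYP2C19 with 10uM Luciferin-H EGE (at KM) in 50mM KPO4, compound preincubated 10 min at 37C, then NADPH regeneration for 60 min at 37C. Luciferin read by luminescence after detection reagent; normalized to 57uM ketoconazole as full inhibition.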

[4] = qHTS Assay for Identification of Small Molecule Agonists for Thrombopoietin (TPO) Signaling Pathway (AID 917)
Method in brief: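 First, Ba/F3 cells with human TPO receptor were held overnight without IL-3. Next, compounds and TPO (26 pM final) were added. After 24 hrs at 37 C, luciferase detection reagent was added and luminescence measured following 10 min at room temperature.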

[5] = target: Muscarinic acetylcholine receptor M1 (Rattus norvegicus) (UniProt P08482); experiment: qHTS Assay for Antagonists of Acetylcholine Muscarinic M1 Receptor: Kinetic Measurement of Intracellular Calcium Response (AID 943);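 note: Fluo-4 calcium signal as peak divided by basal fluorescence over 4 min; series mostly up to about 35 µM; nearly all actives have a fitted effect of over 75% in size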
Chain of Muscarinic acetylcholine receptor M1 (Rattus norvegicus) (P08482 whole entry, looked up): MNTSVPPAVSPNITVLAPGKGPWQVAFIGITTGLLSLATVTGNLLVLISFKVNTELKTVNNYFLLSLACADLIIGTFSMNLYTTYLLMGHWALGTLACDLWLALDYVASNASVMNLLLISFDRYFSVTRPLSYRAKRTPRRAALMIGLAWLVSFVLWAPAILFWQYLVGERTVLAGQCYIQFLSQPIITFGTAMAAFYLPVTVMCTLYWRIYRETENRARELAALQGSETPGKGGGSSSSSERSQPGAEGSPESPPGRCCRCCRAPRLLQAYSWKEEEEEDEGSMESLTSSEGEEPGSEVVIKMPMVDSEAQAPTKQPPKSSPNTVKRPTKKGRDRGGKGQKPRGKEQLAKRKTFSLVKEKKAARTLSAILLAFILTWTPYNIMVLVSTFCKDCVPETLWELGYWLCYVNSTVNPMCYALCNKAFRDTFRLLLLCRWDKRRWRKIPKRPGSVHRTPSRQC
Method in brief: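 Antagonism measured as reduction of carbachol-evoked (EC80, 100 nM final) calcium flux in rat M1-CHO cells after 10 min compound exposure. Fluo-4 signal read kinetically; ratio of maximal to basal fluorescence.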

[6] = target: Muscarinic acetylcholine receptor M1 (Rattus norvegicus) (UniProt P08482); experiment: qHTS Assay for Antagonists of Acetylcholine Muscarinic M1 Receptor: Measurement of IP-One Response (AID 944); note: nearly all actives have a fitted effect of over 75% in size
Method in brief: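 IP1 accumulation measured via TR-FRET between d2-IP1 and Eu-cryptate anti-IP1 antibody after carbachol (200 nM, EC80) stimulation for 30 min; rat M1-transfected CHO cells received compound 10 min before agonist.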

[7] = Cellular Toxicity (caspase-3) Hek293 (AID 664);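 note: cells exposed to compound for 16 h at 37 °C before readout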
Method in brief: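 Concentration-response qHTS: caspase 3/7 activation measured by luminescent aminoluciferin substrate cleavage after 16 h compound exposure of Hek 293 cells. AC50 from Hill equation, with DMSO as basal and 100 uM tamoxifen as 100%.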

[8] = Cellular Toxicity (caspase-3) N2a (AID 665);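 note: compound exposure lasted 16 h at 37 °C before readout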
Method in brief: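 Caspase-3/7 activation measured as luminescence from Caspase-Glo reagent (1 h, room temperature) after 16 h compound exposure of mouse N2a cells. AC50 values from Hill-equation concentration-response, scaled between DMSO and 10 uM staurosporine.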

[9] = Cellular Toxicity (caspase-3) Renal Proximal Tubule (AID 667);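 note: cells exposed to compound for 16 hours at 37 °C before detection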
Method in brief: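 Primary rat proximal tubule cells, 1000/well, 5 h plating at 37 °C, then compound 16 h at 37 °C. Caspase-Glo 3/7 reagent, 1 h RT, luminescence. Normalized to DMSO (basal) and 10 uM staurosporine (100%); Hill-fit AC50.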

[10] = target: Cytochrome P450 3A4 (Homo sapiens) (UniProt P08684); experiment: qHTS Assay for Inhibitors and Substrates of Cytochrome P450 3A4 (AID 884); note: nearly all actives have a fitted effect of over 50% in size; note: potency is the fitted concentration of half-maximal effect
Chain of Cytochrome P450 3A4 (Homo sapiens) (P08684 whole entry, looked up): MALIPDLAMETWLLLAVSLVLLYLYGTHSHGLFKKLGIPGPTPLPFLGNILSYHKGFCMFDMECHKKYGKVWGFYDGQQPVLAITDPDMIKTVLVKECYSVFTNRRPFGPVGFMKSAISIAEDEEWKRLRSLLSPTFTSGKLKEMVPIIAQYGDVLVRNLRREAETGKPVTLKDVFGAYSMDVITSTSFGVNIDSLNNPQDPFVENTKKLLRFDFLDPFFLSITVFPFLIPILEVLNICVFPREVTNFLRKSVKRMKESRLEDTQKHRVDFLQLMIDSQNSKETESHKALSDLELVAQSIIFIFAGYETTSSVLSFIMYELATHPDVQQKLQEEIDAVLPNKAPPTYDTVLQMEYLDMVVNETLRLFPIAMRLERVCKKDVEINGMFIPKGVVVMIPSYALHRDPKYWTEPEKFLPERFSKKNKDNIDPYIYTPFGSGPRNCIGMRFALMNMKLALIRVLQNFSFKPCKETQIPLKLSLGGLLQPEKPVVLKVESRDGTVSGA
Method in brief: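 Luminescent readout of luciferin produced by CYP3A4 (20 nM) dealkylation of Luciferin-PPXE, 25 uM (its KM). NADPH-driven reaction ran 60 min at RT after 10 min compound preincubation; data scaled to 57 uM ketoconazole as 100% inhibition.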

[11] = Cell Viability - LYMP2-001 (AID 921); note: nearly all actives have a fitted effect of over 70% in size; note: potency is the fitted concentration of half-maximal effect
Method in brief: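 Human lymphoblastoid cells (Coriell), 2500 per well, were preincubated 5 hr at 37 C, then exposed to compounds in complete medium for 24 hr at 37 C. Cellular ATP was read by CellTiter-Glo luminescence; AC50 from Hill fits of concentration-response data.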

[12] = MultiTox-Fluor Cytotoxicity Assay - LYMP1-001 - Dead Cells (AID 946)
Method in brief: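 In this qHTS, 15 uM tetraoctylammonium bromide defined 100% and DMSO defined basal activity. Lymphoblastoid cells (LYMP1-001, 2500 per well) received compound for 16 hr at 37 C before a fluorogenic dead-cell substrate readout at 485/520 nm.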

[13] = MultiTox-Fluor Cytotoxicity Assay - LYMP1-001 - Live Cells (AID 947); note: potency is the fitted concentration of half-maximal effect
[14] = Cell Viability - LYMP1-002 - Assay at 16 hr (AID 948); note: potency is the fitted concentration of half-maximal effect
Method in brief: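 Human lymphoblastoid cells (LYMP1-002), 2500/well, were preincubated 5 hr at 37 C, then exposed to compounds for 16 hr at 37 C in complete medium. Cellular ATP was read by CellTiter-Glo luminescence after 30 min at room temperature; AC50 from Hill fits.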

[15] = MultiTox-Fluor Cytotoxicity Assay - LYMP1-002 - Live Cells (AID 955); note: potency is the fitted concentration of half-maximal effect
Method in brief: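 After 16 h compound exposure at 37 C, live LYMP1-002 lymphoblastoid cells (2500/well) were quantified by cleavage of cell-permeant GF-AFC substrate, read at 405/510 nm after 60 min. Concentration-response fitted with Hill equation for AC50.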

[16] = target: Cytochrome P450 2D6 (Homo sapiens) (UniProt P10635); experiment: qHTS Assay for Inhibitors and Substrates of Cytochrome P450 2D6 (AID 891); note: nearly all actives have a fitted effect of over 60% in size; note: potency is the fitted concentration of half-maximal effect
Chain of Cytochrome P450 2D6 (Homo sapiens) (P10635 whole entry, looked up): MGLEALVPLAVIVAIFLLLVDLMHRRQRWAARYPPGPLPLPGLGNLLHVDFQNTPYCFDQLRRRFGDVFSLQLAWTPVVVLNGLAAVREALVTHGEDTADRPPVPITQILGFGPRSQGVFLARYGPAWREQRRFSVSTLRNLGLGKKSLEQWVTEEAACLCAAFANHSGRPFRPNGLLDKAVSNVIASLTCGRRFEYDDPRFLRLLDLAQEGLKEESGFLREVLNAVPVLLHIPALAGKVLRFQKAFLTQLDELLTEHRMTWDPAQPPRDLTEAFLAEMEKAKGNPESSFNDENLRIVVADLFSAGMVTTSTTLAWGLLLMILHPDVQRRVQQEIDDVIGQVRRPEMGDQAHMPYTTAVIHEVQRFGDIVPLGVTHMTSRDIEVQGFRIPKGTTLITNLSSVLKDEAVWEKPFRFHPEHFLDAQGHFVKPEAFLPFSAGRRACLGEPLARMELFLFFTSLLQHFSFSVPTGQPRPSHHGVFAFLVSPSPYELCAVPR
Method in brief: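 Luminescent read-out of luciferin formed by 5 nM human CYP2D6 demethylating 30 uM Luciferin-ME EGE (Km level) over 60 min at room temperature after NADPH regeneration addition. Data normalized to full inhibition by 1.43 uM quinidine.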

[17] = Confirmation and Secondary Assay for Modulators of Hemoglobin Beta Chain Splicing at IVS2 654 locus (AID 910);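 note: HeLa cells stably carrying EGFP split by mutant beta-globin IVS2-654 intron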
Method in brief: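 HeLa cells stably expressing EGFP interrupted by β-globin IVS2-654 intron, seeded overnight in Opti-MEM/2% FCS, then treated 2 days at 37 °C. Restored splicing read as total peak GFP intensity per well by laser scanning cytometry (488 nm excitation, 500–520 nm emission); 500 nM antisense PNA as control.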

[18] = target: Cytochrome P450 3A4 (Homo sapiens) (UniProt P08684); experiment: qHTS Assay for Activators of Cytochrome P450 3A4 (AID 885); note: nearly all actives have a fitted effect of over 65% in size
Method in brief: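 Using 20nM recombinant human CYP3A4 in potassium phosphate (200mM), substrate Luciferin-PPXE at 25uM, luminescent luciferin detection followed a 60-min RT NADPH reaction; data scaled to 57 uM ketoconazole.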

[19] = qHTS Assay for Identification of Small Molecule Antagonists for Thrombopoietin (TPO) Signaling Pathway (AID 918); details: TPO-dependent cell signaling reporter, antagonist mode; note: potency is the fitted concentration of half-maximal effect; nearly all actives have a fitted effect of over 60% in size
Method in brief: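 Inhibition read as reduced luciferase luminescence after 24 h at 37 C in IL-3-deprived Ba/F3 cells carrying human TPO receptor and GPIIb-promoter reporter, stimulated with 26 pM TPO (final, its EC50) alongside compound.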

Measured: Potency

Cn1cnc(CCN)c1
inactive: [1] | [2] | [3] | [4] | [5] | [6]

Nc1ccc(Cl)cc1
inactive: [7] | [8] | [9] | [10] | [11] | [12] | [13] | [14] | [15]

S=C(NC1CCCCC1)N1CCC(c2cnc[nH]2)CC1
inactive: [1]

Nc1ccc([N+](=O)[O-])cc1
inactive: [7] | [8] | [9] | [10] | [11] | [12] | [13] | [14] | [15]

O=C(O)C(Cl)Cl
inactive: [7] | [8] | [9] | [10] | [11] | [12] | [13] | [14] | [15]

O=[N+]([O-])c1c(Cl)c(Cl)cc(Cl)c1Cl
inactive: [7] | [8] | [9] | [10] | [11] | [12] | [13] | [14] | [15]

O=C1CCCN1CC#CCN1CCCC1
inactive: [1] | [10] | [17] | [4] | [5] | [6]
inactive and 2 µM (active): [2]
active: [16] 7.94 µM | [3] 0.158 µM

CCCCOC(=O)c1ccccc1C(=O)OCc1ccccc1
inactive: [7] | [8] | [9] | [18] | [11] | [12] | [13] | [14] | [15]

CN(C)NC(=O)CCC(=O)O
inactive: [7] | [8] | [9] | [10] | [11] | [12] | [13] | [14] | [15]

c1cc2ccc3cccc4ccc(c1)c2c34
inactive: [7] | [8] | [9] | [18] | [11] | [12] | [13] | [14] | [15]

Cc1cc(O)ccc1Cl
inactive: [7] | [8] | [9] | [10] | [17] | [11] | [12] | [13] | [14] | [15]

CCCCc1ccc(C(=O)O)nc1
inactive: [1] | [2] | [10] | [18] | [16] | [3] | [6]

O=[N+]([O-])c1c2ccccc2cc2ccccc12
inactive: [7] | [8] | [9] | [18] | [11] | [12] | [13] | [14] | [15]

CC(C)(O)C(=O)Nc1ccc([N+](=O)[O-])c(C(F)(F)F)c1
inactive: [7] | [8] | [9] | [18] | [11] | [12] | [13] | [14] | [15]

CCCCCCCCc1ccc(O)cc1
inactive: [7] | [8] | [9] | [10] | [11] | [12] | [13] | [14] | [15]

Nc1ccc(Cl)cc1N
inactive: [7] | [8] | [9] | [18] | [12] | [13] | [14] | [15]

Cc1nc(-c2ccc(-c3ccc(C(=O)N4CCc5cc6c(cc54)C4(CCN(C)CC4)CO6)cc3)c(C)c2)no1
active: [2] 7.94 µM | [3] 3.98 µM | [19] 12.6 µM
inactive: [1] | [18]

CCCCC(CC)COC(=O)c1ccccc1C(=O)OCC(CC)CCCC (stereo unspecified)
inactive: [7] | [8] | [9] | [11] | [12] | [13] | [14] | [15]

Cc1nccc2c1[nH]c1ccccc12
inactive: [1] | [2] | [18] | [3] | [17] | [4] | [6]
active: [10] 3.98 µM

CCOCCOC(C)=O
inactive: [7] | [8] | [9] | [10] | [11] | [12] | [13] | [14] | [15]

O=C(O)COc1ccccc1
inactive: [7] | [8] | [9] | [10] | [11] | [12] | [14] | [15]

CC1=NN=C(c2ccc(N)cc2)c2cc3c(cc2C1)OCO3
active: [2] 1.26 µM | [3] 7.94 µM
inactive: [1] | [18] | [4] | [6]

C1CCC(NC2CCCCC2)CC1
inactive: [7] | [8] | [9] | [10] | [11] | [12] | [13] | [14] | [15]

C=CC(=O)NCNC(=O)C=C
inactive: [7] | [8] | [9] | [10] | [11] | [12] | [13] | [14] | [15]

CC(=O)[O][Hg][c]1ccccc1
inactive: [7] | [8] | [9] | [17]
active: [11] 0.501 µM | [13] 5.01 µM | [14] 6.31 µM | [15] 3.16 µM
